In PubChem BioAssay AID1159580 (chemical genetic matrix, 2015):
About 2,000 (36%) of roughly 5,500 compounds were called active. Roughly 18% stayed inconclusive and do not appear here. Rule as the data show it: active = normalized growth mostly below about 0.91 (no sharp cut-off); inconclusive = no clear call, values can overlap the other calls; inactive = mostly above about 0.92. Some of the results follow.

Assay: chemical genetic growth profiling, strain panel (AID 1159580);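 also: tested at 20 µM; growth read once vehicle control cultures reached saturation at 30 °C; 1 = growth at the plate median or of vehicle wells; lower values mean less growth of the strain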
Details: growth OD

Measured: normalized growth

COC(=O)[C@]1(C)CC[C@]2(C)CC[C@]3(C)C4=CC=C5C(=CC(=O)C(O)=C5C)[C@]4(C)CC[C@@]3(C)[C@@H]2C1
active: S. cerevisiae deletion strains, locus YJR043C, strain POL32, hits give low values 0.646 | S. cerevisiae deletion strains, locus YJR075W, strain HOC1, hits give low values 0.794 | S. cerevisiae deletion strains, locus YKL160W, strain elf1, hits give low values 0.702 | S. cerevisiae deletion strains, locus YKL190W, strain CNB1, hits give low values 0.712 | S. cerevisiae deletion strains, locus YKR001C, strain vps1, hits give low values 0.793 | S. cerevisiae deletion strains, locus YLL001W, strain dnm1, hits give low values 0.729 | S. cerevisiae deletion strains, locus YLL026W, hits give low values 0.887 | S. cerevisiae deletion strains, locus YLR027C, strain aat2, hits give low values 0.719 | S. cerevisiae deletion strains, locus YLR039C, strain RIC1, hits give low values 0.406 | S. cerevisiae deletion strains, locus YLR058C, strain SHM2, hits give low values 0.615 | S. cerevisiae deletion strains, locus YLR221C, strain rsa3, hits give low values 0.752 | S. cerevisiae deletion strains, locus YLR258W, strain gsy2, hits give low values 0.802 | S. cerevisiae deletion strains, locus YLR262C, strain YPT6 (second series), hits give low values 0.394 | S. cerevisiae deletion strains, locus YLR262C, strain YPT6, hits give low values 0.45 | S. cerevisiae deletion strains, locus YLR268W, strain sec22, hits give low values 0.832 | S. cerevisiae deletion strains, locus YLR320W, strain mms22, hits give low values 0.495 | S. cerevisiae deletion strains, locus YLR330W, strain CHS5, hits give low values 0.64 | S. cerevisiae deletion strains, locus YLR342W, strain FKS1 (second series), hits give low values 0.71 | S. cerevisiae deletion strains, locus YLR342W, strain FKS1, hits give low values 0.59 | S. cerevisiae deletion strains, locus YLR357W, strain rsc2, hits give low values 0.824 | S. cerevisiae deletion strains, locus YLR370C, strain arc18, hits give low values 0.797 | S. cerevisiae deletion strains, locus YLR418C, strain cdc73, hits give low values 0.383 | S. cerevisiae deletion strains, locus YML016C, strain PPZ1, hits give low values 0.781 | S. cerevisiae deletion strains, locus YML032C, strain rad52, hits give low values 0.873 | S. cerevisiae deletion strains, locus YML120C, strain ndi1, hits give low values 0.819 | S. cerevisiae deletion strains, locus YMR058W, strain fet3, hits give low values 0.115 | S. cerevisiae deletion strains, locus YMR125W, strain sto1, hits give low values 0.812 | S. cerevisiae deletion strains, locus YMR205C, strain PFK2, hits give low values 0.56 | S. cerevisiae deletion strains, locus YMR223W, strain ubp8, hits give low values 0.85 | S. cerevisiae deletion strains, locus YMR231W, strain pep5, hits give low values 0.863 | S. cerevisiae deletion strains, locus YMR263W, strain SAP30, hits give low values 0.803 | S. cerevisiae deletion strains, locus YNL067W, strain RPL9B, hits give low values 0.803 | S. cerevisiae deletion strains, locus YNL071W, strain lat1, hits give low values 0.347 | S. cerevisiae deletion strains, locus YNL128W, strain TEP1, hits give low values 0.548 | S. cerevisiae deletion strains, locus YNL209W, strain ssb2, hits give low values 0.454 | S. cerevisiae deletion strains, locus YNL233W, strain BNI4, hits give low values 0.811 | S. cerevisiae deletion strains, locus YNL248C, strain rpa49, hits give low values 0.887 | S. cerevisiae deletion strains, locus YNL271C, strain bni1, hits give low values 0.894 | S. cerevisiae deletion strains, locus YNL307C, strain MCK1, hits give low values 0.754 | S. cerevisiae deletion strains, locus YNL322C, strain KRE1, hits give low values 0.772 | S. cerevisiae deletion strains, locus YNR049C, strain mso1, hits give low values 0.878 | S. cerevisiae deletion strains, locus YNR052C, strain pop2, hits give low values 0.888 | S. cerevisiae deletion strains, locus YOL006C, strain TOP1, hits give low values 0.317 | S. cerevisiae deletion strains, locus YOL147C, strain pex11, hits give low values 0.91 | S. cerevisiae deletion strains, locus YOR061W, strain CKA2, hits give low values 0.744 | S. cerevisiae deletion strains, locus YOR069W, strain VPS5, hits give low values 0.836 | S. cerevisiae deletion strains, locus YOR070C, strain gyp1, hits give low values 0.678 | S. cerevisiae deletion strains, locus YOR080W, strain dia2, hits give low values 0.757 | S. cerevisiae deletion strains, locus YOR083W, strain WHI5, hits give low values 0.757 | S. cerevisiae deletion strains, locus YOR106W, strain vam3, hits give low values 0.574 | S. cerevisiae deletion strains, locus YOR144C, strain elg1, hits give low values 0.908 | S. cerevisiae deletion strains, locus YOR184W, strain ser1, hits give low values 0.645 | S. cerevisiae deletion strains, locus YOR265W, strain rbl2, hits give low values 0.747 | S. cerevisiae deletion strains, locus YOR270C, strain vph1, hits give low values 0.472 | S. cerevisiae deletion strains, locus YOR290C, strain snf2, hits give low values 0.515 | S. cerevisiae deletion strains, locus YPL051W, strain arl3, hits give low values 0.448 | S. cerevisiae deletion strains, locus YPL078C, strain atp4, hits give low values 0.65 | S. cerevisiae deletion strains, locus YPL240C, strain hsp82, hits give low values 0.81 | S. cerevisiae deletion strains, locus YPL241C, strain CIN2, hits give low values 0.898 | S. cerevisiae deletion strains, locus YPR163C, strain tif3, hits give low values 0.888 | S. cerevisiae deletion strains, locus YPR167C, strain met16, hits give low values 0.917 | S. cerevisiae deletion strains, strain wtn01, hits give low values 0.894 | S. cerevisiae strains, strain wild type, hits give low values 0.572
inactive: S. cerevisiae deletion strains, locus YKL009W, strain mrt4, hits give low values 1.06 | S. cerevisiae deletion strains, locus YKL068W, hits give low values 0.961 | S. cerevisiae deletion strains, locus YKL085W, strain MDH1 (second series), hits give low values 1.01 | S. cerevisiae deletion strains, locus YKL085W, strain MDH1, hits give low values 1.01 | S. cerevisiae deletion strains, locus YKR026C, strain gcn3, hits give low values 0.941 | S. cerevisiae deletion strains, locus YKR091W, strain srl3, hits give low values 0.995 | S. cerevisiae deletion strains, locus YLL041C, strain sdh2, hits give low values 0.929 | S. cerevisiae deletion strains, locus YLR102C, strain apc9, hits give low values 0.983 | S. cerevisiae deletion strains, locus YLR371W, strain rom2, hits give low values 0.948 | S. cerevisiae deletion strains, locus YLR384C, strain iki3, hits give low values 0.96 | S. cerevisiae deletion strains, locus YML124C, strain tub3, hits give low values 0.956 | S. cerevisiae deletion strains, locus YMR078C, strain ctf18, hits give low values 0.934 | S. cerevisiae deletion strains, locus YMR307W, strain GAS1, hits give low values 0.65 | S. cerevisiae deletion strains, locus YNL250W, strain rad50, hits give low values 0.934 | S. cerevisiae deletion strains, locus YNL298W, strain CLA4, hits give low values 0.957 | S. cerevisiae deletion strains, locus YNL322C, strain KRE1 (second series), hits give low values 0.978 | S. cerevisiae deletion strains, locus YOL012C, strain htz1 0.412 | S. cerevisiae deletion strains, locus YOR001W, strain rrp6, hits give low values 0.918 | S. cerevisiae deletion strains, locus YOR136W, strain idh2, hits give low values 0.961 | S. cerevisiae deletion strains, locus YOR316C, strain cot1, hits give low values 0.962 | S. cerevisiae deletion strains, locus YPL106C, strain sse1, hits give low values 0.854 | S. cerevisiae deletion strains, locus YPR119W, strain clb2, hits give low values 0.957 | S. cerevisiae deletion strains, locus YPR141C, strain kar3, hits give low values 0.943
